Reference: the supplement of paper PMC8728848
This excerpt belongs to a sample that is enriched for the strongest signals.

Legend:
Experiment in all cases: glycan array binding signal (z-score within array); higher = stronger binding
Conditions in all cases: glycan notation: IUPAC condensed, linker removed
[1] = target: Gal(b1-4)GlcNAc(b1-3)[GlcNAc(b1-6)]Gal(b1-4)GlcNAc
Outline: (§1)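 The Consortium for Functional Glycomics database supplied 3228 glycan arrays, of which those lacking an available protein sequence were dropped. The binding signal, a within-array Z-score, was averaged across arrays of the same protein sequence and across linkers. Negative scores can be read as non-binding.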

[2] = target: Gal(b1-6)Gal
Outline: as §1

[3] = target: Gal3S6S(b1-4)GlcNAc
Outline: as §1

[4] = target: Gal6S(b1-4)GlcNAc
Outline: as §1

[5] = target: GalNAc(b1-4)GlcNAc(b1-3)GalNAc(b1-4)GlcNAc
Outline: as §1

[6] = target: GalNAc3S(b1-4)[Fuc(a1-3)]GlcNAc
Outline: as §1

[7] = target: GlcNAc(a1-3)Gal(b1-4)GlcNAc
Outline: as §1

[8] = target: GlcNAc(a1-4)Gal(b1-4)GlcNAc(b1-3)Gal(b1-4)GlcNAc(b1-3)Gal(b1-4)GlcNAc
Outline: as §1

[9] = target: GlcNAc(b1-2)[GlcNAc(b1-4)]Man(a1-3)[GlcNAc(b1-2)Man(a1-6)]Man(b1-4)GlcNAc(b1-4)GlcNAc
Outline: as §1

[10] = target: GlcNAc(b1-3)Gal(b1-4)GlcNAc(b1-3)Gal(b1-4)GlcNAc(b1-2)[GlcNAc(b1-3)Gal(b1-4)GlcNAc(b1-3)Gal(b1-4)GlcNAc(b1-6)]Man(a1-6)[GlcNAc(b1-3)Gal(b1-4)GlcNAc(b1-3)Gal(b1-4)GlcNAc(b1-2)Man(a1-3)]Man(b1-4)GlcNAc(b1-4)[Fuc(a1-6)]GlcNAc
Outline: as §1

[11] = target: GlcNAc(b1-3)Gal(b1-4)GlcNAc(b1-3)Gal(b1-4)GlcNAc(b1-3)Gal(b1-4)GlcNAc(b1-2)[GlcNAc(b1-3)Gal(b1-4)GlcNAc(b1-3)Gal(b1-4)GlcNAc(b1-3)Gal(b1-4)GlcNAc(b1-6)]Man(a1-6)[GlcNAc(b1-3)Gal(b1-4)GlcNAc(b1-3)Gal(b1-4)GlcNAc(b1-3)Gal(b1-4)GlcNAc(b1-2)Man(a1-3)]Man(b1-4)GlcNAc(b1-4)[Fuc(a1-6)]GlcNAc
Outline: as §1

[12] = target: GlcNAc(b1-3)Man
Outline: as §1

[13] = target: GlcNAc(b1-3)[GlcNAc(b1-4)][GlcNAc(b1-6)]GlcNAc
Outline: as §1

[14] = target: GlcNAc(b1-4)GlcNAc(b1-4)GlcNAc(b1-4)GlcNAc(b1-4)GlcNAc(b1-4)GlcNAc
Outline: as §1

[15] = target: Kdn(a2-3)Gal(b1-4)Glc
Outline: as §1

[16] = target: Kdn(a2-6)Gal(b1-4)GlcNAc
Outline: as §1

[17] = target: Man(a1-3)[Man(a1-6)]Man(a1-6)[Man(a1-2)Man(a1-3)]Man(b1-4)GlcNAc(b1-4)GlcNAc
Outline: as §1

[18] = target: Man(a1-3)[Man(a1-6)]Man(a1-6)[Man(a1-3)]Man
Outline: as §1

[19] = target: Man(a1-3)[Man(a1-6)]Man(a1-6)[Man(a1-3)]Man(b1-4)GlcNAc(b1-4)GlcNAc
Outline: as §1

[20] = target: Man(a1-3)[Man(a1-6)]Man(b1-4)GlcNAc(b1-4)[Fuc(a1-6)]GlcNAc
Outline: as §1

[21] = target: Man(a1-6)Man
Outline: as §1

[22] = target: Neu5Ac(a2-3)Gal(b1-3)GlcNAc(b1-2)Man(a1-3)[Neu5Ac(a2-3)Gal(b1-3)GlcNAc(b1-2)Man(a1-6)]Man(b1-4)GlcNAc(b1-4)GlcNAc
Outline: as §1

[23] = target: Neu5Ac(a2-3)Gal(b1-3)GlcNAc(b1-6)GalNAc
Outline: as §1

[24] = target: Neu5Ac(a2-3)[Neu5Ac(a2-6)]GalNAc
Outline: as §1

[25] = target: Neu5Ac(a2-6)Gal(b1-4)GlcNAc(b1-2)Man(a1-3)[Gal(b1-4)GlcNAc(b1-2)Man(a1-6)]Man(b1-4)GlcNAc(b1-4)GlcNAc
Outline: as §1

[26] = target: Neu5Ac(a2-6)Gal(b1-4)GlcNAc(b1-2)Man(a1-3)[Man(a1-6)]Man(b1-4)GlcNAc(b1-4)GlcNAc
Outline: as §1

[27] = target: Neu5Ac(a2-8)Neu5Ac(a2-3)Gal(b1-4)Glc
Outline: as §1

[28] = target: Neu5Ac(a2-8)Neu5Ac(a2-8)Neu5Ac(a2-3)[GalNAc(b1-4)]Gal(b1-4)Glc
Outline: as §1

[29] = target: Neu5Gc(a2-3)Gal(b1-3)GlcNAc
Outline: as §1

B1: PfulAvr4 (Pseudocercospora fuligena) (protein)
chain: HHHHHHDYKDDDDKTYVQDKTPAFVCPAADIKTTKCLGPKDCLYPSPKTCNGYIQCSPADDSYLTGIIHEMPCPSGLLWNDNKKWCDWPENTTCGLVKSAGATEVDATKQGPTPGKYHG
B1 was tested, and the “glycan array binding signal (z-score)” value [1] was 1.21, the “glycan array binding signal (z-score)” value [2] was -0.156 and the “glycan array binding signal (z-score)” value [3] was 0.034. For the same binder, the “glycan array binding signal (z-score)” value [4] was -0.128, the “glycan array binding signal (z-score)” value [5] was -0.127 and the “glycan array binding signal (z-score)” value [6] was -0.134. For the same binder, the “glycan array binding signal (z-score)” value [7] was -0.093, the “glycan array binding signal (z-score)” value [8] was -0.059 and the “glycan array binding signal (z-score)” value [9] was -0.053. For the same binder, the “glycan array binding signal (z-score)” value [10] was -0.049, the “glycan array binding signal (z-score)” value [11] was -0.07 and the “glycan array binding signal (z-score)” value [12] was 0.804. For the same binder, the “glycan array binding signal (z-score)” value [13] was -0.124, the “glycan array binding signal (z-score)” value [14] was 23.3 and the “glycan array binding signal (z-score)” value [15] was 0.189. The “glycan array binding signal (z-score)” value [16] was 0.004, the “glycan array binding signal (z-score)” value [17] was 0.011 and the “glycan array binding signal (z-score)” value [18] was -0.076. The “glycan array binding signal (z-score)” value [19] was -0.097, the “glycan array binding signal (z-score)” value [20] was -0.095 and the “glycan array binding signal (z-score)” value [21] was -0.118. For the same binder, the “glycan array binding signal (z-score)” value [22] was 1.27, the “glycan array binding signal (z-score)” value [23] was -0.082 and the “glycan array binding signal (z-score)” value [24] was -0.131. The “glycan array binding signal (z-score)” value [25] was 3.32, the “glycan array binding signal (z-score)” value [26] was -0.088 and the “glycan array binding signal (z-score)” value [27] was -0.074. The “glycan array binding signal (z-score)” value [28] was -0.132 and the “glycan array binding signal (z-score)” value [29] was -0.161.
